This note sets out measurements from PubChem BioAssay AID686971 (National Center for Advancing Translational Sciences (NCATS), 2013).

Hit rate of the full screen: of about 360,000 compounds, about 7,500 (2.1%) were called active. About 8% were inconclusive and are not listed. The call rests on the fitted dose curve; in most records, active means well fitted cell-killing curve with a large enough effect; inconclusive means small, poorly fitted or top-dose-only effect, or effect the other way, or another doubt; inactive means no such curve, though single readings can be large or run the other way. What follows is part of a selection rich in actives, with near analogues and random picks from the rest. Where a call stands in place of a potency, no number is given.
Potency means the concentration at half of the fitted maximal effect.

The experiment in a line: qHTS for induction of synthetic lethality in tumor cells producing 2HG: qHTS for the HT-1080-IDH1KD cell line. The settings on record: HT-1080 IDH1 knockdown viability, ATP luminescence, 48 h; series mostly up to 46.1 µM. From the text:
Unbiased genomic sequencing for 22 glioma genomes found recurrent mutation of IDH1 on chromosome 2q33, a gene encoding the cytosolic isoform of IIDH1 associated with the tri-carboxylic acid cycle (TCA) that catalyzes the oxidative decarboxylation of isocitrate, yielding alpha-ketoglutarate and CO2 via NADP+ to NADPH conversion. Subsequent studies confirmed the recurrent IDH mutations in up to 70% of secondary gliomas and in 10% of AML cases. In addition, the somatic mutation of cancer-associated IDH1 is a point mutation resulting in various amino-acid substituents at Arginine132 (IDH1 R132), a key residue found in the enzyme's active site that when mutated, results in the loss-of-function in metabolizing isocitrate but confers a gain-of-function to produce the oncometabolite 2-hydroxyglutarate (2HG). This in effect defines IDH1 as an oncogene and provides an extraordinary opportunity to discover chemical probes against mutant IDH1 that may translate into much needed new therapies for glioma and AML patients.
This assay aims to perform a synthetic-lethal screen for chemical probes specific for 2HG-producing tumor cells using matched paired cell lines (1) HT-1080-NT fibrosarcoma cell line that overproduces 2HG and (2) HT-1080-IDH1KD cell line which has IDH1 expression knocked-down. Desirable compounds are toxic to the NT fibrosarcoma cell line but not to the IDH1KD cell line. The data in this AID corresponds to the results of the qHTS against the HT-1080 IDH1KD cell line.
[1] Dang L, Jin S, Su SM. IDH mutations in glioma and acute myeloid leukemia. Trends of Mol Med. 2010; 16(9): 387-97.
[2] Dang L et al. Cancer-associated IDH1 mutations produce 2-hydroxyglutarate. Nature. 2010; 465(7300):966.
Molecular Libraries Probe Production Centers Network [MLPCN]
NIH Chemical Genomics Center [NCGC]
Assay Submitter (PI): Lenny Dang Ph.D., Agios Pharmaceuticals
Suspensions of trypsinized HT-1080-IDH1KD cells were dispensed into white, tissue culture-treated, solid 1536-well plates at 5uL/well (750 cells/well final concentration) in RPMI medium supplemented with 5% FBS. Plates were incubated at 37 degrees C for 2 hours, after which 23 nL of compounds or DMSO were delivered to each well using a pin tool. Plates were then incubated at 37 degrees C for an additional 48 hours. CellTiter-Glo viability reagent (Promega) was dispensed into wells (2.5uL/well) and incubated at room temperature for 10 minutes. The plates were measured on a PerkinElmer ViewLux plate reader for luminescent signal (clear filter, 1 sec exp.). DMSO-treated control wells and media-only (no cells) control wells were used to normalize %Activity of identified toxic compounds; DMSO-treated wells corresponded to 0%Activity (100% viability), while media-only controls were used to normalize 100%Activity (0% viability). To minimize variability between cell lines, both HT-1080-NT and HT-1080-IDH1KD lines were dispensed and treated with identical compound series in single batches.
Concentration-response curves were fitted to the signals arising from the resulting luminescence. The concentration-effect curves were then classified based on curve quality (r2), response magnitude and degree of measured activity, and compounds were subsequently categorized based on their curve class.
On the technique in general: In qHTS, concentration-response curves come from the screen itself.
In the case of `CSc1ncnc2c1ncn2CCCNCC1CCCCC1`, the Potency result was “inactive”.
The same measure for `Oc1ccccc1C=NC1CCCCC1N=Cc1ccccc1O` (configuration not stated): “inactive”; for `COc1ccccc1CCNC(=O)C(=O)NCCC1CCCCN1S(=O)(=O)c1cccs1` (configuration not stated): “inactive”.
With `Cc1ccc(C(=O)N[C@H](C(=O)N2CCN(c3ncccn3)CC2)C(C)C)cc1`, the Potency entry is “inactive”.
For `CC1(C(=O)NCc2ccc3c(c2)OCO3)CCN1C(=O)Cc1cccc2ccccc12` (configuration not stated), the Potency result was “inactive”.
For the molecule `CN1CCN(C(=O)c2ccc(-c3cc4nc(NCc5cccnc5)n(C)c(=O)c4s3)cc2)CC1`, the Potency entry is “inactive”.
As for `C[C@H]1CN([C@@H](C)CO)C(=O)c2cc(-c3ccccc3F)cnc2O[C@H]1CN(C)C(=O)C1CCOCC1`, the Potency entry was “inactive”.
Consider `CC(C)c1cc(C(=O)N(C)C2CCCN(Cc3ccccc3F)C2)n(C)n1` (configuration not stated), for which the Potency result was “inactive”.
The same measure for `O=C(CSc1nc(Nc2ccccc2)nc(N2CCOCC2)n1)Nc1cc(Cl)ccc1O`: 18.4 µM (active).
As for `CCCCC(=O)NC(c1ccc(OC)c(OC)c1)c1ccc2cccnc2c1O` (configuration not stated), the Potency was 2.91 µM (active).
As for `COc1ccc(/C=N/NC(=O)CNC(=O)c2ccc(S(=O)(=O)N3CCCC3)cc2)c(OC)c1`, the Potency entry is “inactive”.
With `COc1cccc(C(NC(C)=O)c2nc(-c3ccccc3OC)cs2)c1` (configuration not stated), the Potency result was “inactive”.
Turning to `COc1ccc(-n2nnnc2-c2nc3ccccc3s2)cc1`, the Potency result is “inactive”.
Consider `CCOC(=O)[C@]12CCCC=C1N(CCC1=CCCCC1)C(=O)[C@H](CC(=O)NCCCOC)C2`, for which the Potency result was “inactive”.
As to `CC(C)(O)C(=O)NN(C(=O)c1ccccc1)c1cccc(Br)c1`, the Potency entry is “inactive”.
Under `COc1ccc(NC(=O)C[C@H]2C(=O)N(CCc3ccccc3)C[C@@H]2C)cc1` stands “inactive”; under `Clc1ccc2nc(-c3ccccc3)nc(C(Cl)Cl)c2c1`, 7.31 µM (active).
For `CCCNC(=O)C1(C)CCN(Cc2ccc(Cl)c(Cl)c2)C1` (configuration not stated), the Potency entry is “inactive”.
Take `O=C(Nc1ccc(Br)cn1)c1ccc([N+](=O)[O-])o1`: the Potency is 10.3 µM (active).
Turning to `C/C(=N\NC(=O)c1ccoc1C)c1ccccc1O`, the Potency is 13 µM (active).
For the molecule `CC(C)CC1C(=O)N(Cc2cn(Cc3ccco3)nn2)CCS(=O)(=O)N1Cc1ccc(-c2ccc(Cl)c(Cl)c2)cc1` (configuration not stated), the Potency was 18.4 µM (active).
Take `C[C@@H]1CN([C@@H](C)CO)C(=O)c2cc(NS(C)(=O)=O)ccc2O[C@@H](C)CCCCO[C@H]1CN(C)C(=O)Nc1ccc2c(c1)OCO2`: the Potency entry was “inactive”.
Regarding `Cc1[nH]c2ccccc2c1C(=O)CN1CC(C)CC(C)C1` (configuration not stated), the Potency was 18.4 µM (active).
The same measure for `O=C(Nc1nnc(-c2ccco2)o1)c1ccc(S(=O)(=O)N2CCOCC2)cc1`: “inactive”.
The same measure for `COc1ccccc1-c1n[nH]nc1C1=CC(=O)CC(C)(C)C1`: “inactive”.
As for `CCc1ccccc1NC(=O)CN1CCN(C(=O)c2cc(C3CC3)nn2-c2ccccc2)CC1`, the Potency entry was “inactive”.
As for `O=C(NCc1cccnc1)c1cc(C2CCCN(C(=O)CCCc3ccccc3)C2)on1` (configuration not stated), the Potency result was “inactive”.
`COC(=O)[C@]12CCCCC=C1N(CCC1=CCCCC1)C(=O)[C@H](CC(=O)N1CCSCC1)C2`: the Potency entry was “inactive”.
With `Cc1cccc(C)c1-n1nnnc1C1(C)CCC(=O)N1CCOc1ccccc1` (configuration not stated), the Potency entry was “inactive”.
As for `CCNC(=O)C1(C)CCN(Cc2ccc(C(=O)OCC)o2)C1` (configuration not stated), the Potency result is “inactive”.
Under `COc1ccc2c(c1)C(C)=CC(C)(C)N2C(=O)Nc1ccccc1` stands “inactive”; under `Cc1onc(-c2ccccc2Cl)c1C(=O)OCC(=O)c1ccccc1`, “inactive”.
Turning to `CCCCCc1c(-c2cccc(Br)c2)ncn1CCc1ccccc1OC`, the Potency is 18.4 µM (active).
With `COc1cc(OC)cc(C2=Cc3ccccc3C(CC(=O)c3ccco3)N2c2ccc(-c3cnc(OC)nc3)cc2)c1` (configuration not stated), the Potency result is “inactive”.
In the case of `Cc1c(C(=O)Nc2ccccn2)oc2ccc(Br)cc12`, the Potency result was “inactive”.
For `CCc1noc(C)c1C(=O)OCC(=O)c1ccc(NC(=O)CC(C)C)cc1`, the Potency result was “inactive”.
As for `C=CCNC(=O)/C(=C\c1cccc([N+](=O)[O-])c1)NC(=O)c1ccccc1`, the Potency entry was “inactive”.
The same measure for `CCCCN(CCCC)CCC(O)c1cc2c(Cl)cc(Cl)cc2c2cc(C(F)(F)F)ccc12` (configuration not stated): 20.6 µM (active); for `CC1(C(=O)Nc2cccnc2)Cc2c(-c3ccccc3)ccnc2O1` (configuration not stated): “inactive”; for `Cc1noc(C)c1-c1ccc(C(=O)NCc2ccncc2)c2occc12`: “inactive”.
As to `Nc1nc(SCC(=O)NCCN2CCOCC2)nc2sc3c(c12)CCC3`, the Potency result was “inactive”.
For the molecule `CC(=O)Nc1ccc(S(=O)(=O)NNC(=O)CCc2ccccc2)cc1`, the Potency entry is “inactive”.
For the molecule `COC(=O)COc1cccc2c(=O)n(CC(=O)NCCc3ccc(OC)c(OC)c3)ccc12`, the Potency entry is “inactive”.
Consider `COc1ccccc1OCCOc1ccc(/C=N/n2cnnc2)cc1`, for which the Potency was 20.6 µM (active).
The same measure for `Cc1cccc(CNC(=O)c2sc(=O)n(Cc3ccccc3C)c2C)c1`: “inactive”; for `CCCNC(=O)C1(C)CCN(Cc2csc(-c3ccc(Cl)cc3)n2)C1` (configuration not stated): “inactive”; for `Cc1noc(C)c1C(=O)N1CCC1(C)C(=O)NS(=O)(=O)c1ccc(C#N)cc1` (configuration not stated): “inactive”.
